DT40 TDP1 no CPT: qHTS for Inhibitors of human tyrosyl-DNA phosphodiesterase 1 (TDP1): qHTS in cells in absence of CPT. AID 686978, 2013. hit rate 15% among 420,000. Potency, µM (series often up to 46.2 µM), for the others: at the highest dose activity change, negative = growth inhibition, actives largely listed as inhibitors. DT40 Tdp1-/- hTDP1 cells, no CPT, ATP luminescence, 48 h; also: % is scaled to controls: 0 for no effect and ±100 for the full control effect; nearly all actives have a fitted effect of over 55% in size
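Growth kinetics read by CellTiter-Glo luminescence after ≥48 hr at 37 °C. Cells: DT40 Tdp1-/- stably carrying human TDP1, 400 per well, compound exposure in the absence of CPT (DMSO vehicle).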
HepG2 viability: qHTS for Inhibitors of TGF-b: Cytotox Counterscreen. HepG2 CAGA-GFP viability, ATP luminescence, 18 h. Potency, µM (top dose mostly 46.1 µM), for inactives: at the top dose activity change, negative = cytotoxicity, hits mostly cytotoxic. hit rate 0.76% among 410,000. AID 588856, 2011
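CellTiter-Glo luminescence gave cytotoxicity after 18 hours at 37 degrees C. The cells were HepG2 CAGA-GFP in 1% FBS DMEM, stimulated with 500 pg/mL TGF-beta after compound addition. %Activity was normalised to no-cell wells (complete cell-killing) and DMSO (no toxicity), and curves were fitted and classified.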
ATXN2 expr inh: Primary qHTS for Inhibitors of ATXN expression; hit rate 0.72% among 360,000; Potency, µM (doses to about 57 µM), for inactives: at the highest dose activity change, negative = inhibition, hits mostly inhibitors; HEK-293 ATXN2-luciferase reporter, luminescence, 24 h; AID 1745845, 2022; also: % is scaled to controls: 0 for no effect and ±100 for the full control effect; nearly all actives have a fitted effect of over 55% in size
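qHTS (up to 57 uM final) was run with 24 h compound exposure of reporter cells at 37 °C. Each well was multiplexed: SteadyGlo luminescence measured ATXN2-luciferase expression after a fluorogenic Gly-Phe-AFC viability readout (25 uM final).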
TGFb inhibitor: qHTS for Inhibitors of TGF-b; HepG2 CAGA-GFP TGF-b/SMAD3 reporter, GFP fluorescence, 18 h; TGF-beta stimulated, 500 pg/mL final; Potency, µM (top dose mostly 46.1 µM), for inactives: top-dose activity, negative = inhibition, usual class: inhibitors; AID 588855, 2011; hit rate 1.2% among 410,000; also: % is scaled to controls: 0 for no effect and ±100 for the full control effect; nearly all actives have a fitted effect of over 65% in size
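Read-out: total well GFP (ex488/em500-530) summed from mean per-cell fluorescence. Cells: HEPG2 CAGA-GFP, 1% FBS DMEM, 18 h at 37 degrees C with 500 pg/mL final TGF-beta. Unstimulated wells served as the full-inhibition control; stimulated DMSO wells = 0%.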
ATXN viability: Viability Counterscreen for Primary qHTS for Inhibitors of ATXN expression; S2 cells (HEK-293 line with an ATXN2-luciferase reporter) viability, CellTiter-Fluor protease fluorescence, 24 h; Potency, µM (titrated, usually from 56.7 µM), hits mostly cytotoxic; hit rate 0.49% among 400,000; also: nearly all actives have a fitted effect of over 40% in size
DT40 TDP1 CPT: qHTS for Inhibitors of human tyrosyl-DNA phosphodiesterase 1 (TDP1): qHTS in cells in presence of CPT. hit rate 12% among 420,000. chicken DT40 Tdp1-/-;hTDP1 cells + 20 nM CPT, ATP luminescence, 48 h. Potency, µM (top dose mostly 46.2 µM), for the others: at the top dose activity change, negative = growth inhibition, hits mostly inhibitors; also: % is scaled to controls: 0 for no effect and ±100 for the full control effect; nearly all actives have a fitted effect of over 55% in size
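Chicken DT40 Tdp1-/- cells complemented with human TDP1, 400 cells/well, exposed to compounds plus 20 nM camptothecin for at least 48 h at 37 C; viability read as ATP content by CellTiter-Glo luminescence.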
* hit, by the source's call; i = inactive; ? = inconclusive; . = not tested or not shown; [ ] = another dose, or the depositor's remark. Shown are actives, neighbours in structure and some others; about 17% of the full set was active somewhere. Calls follow the shape of the dose curve; as a rule, active = well fitted curve in the direction sought with a large enough effect; inconclusive = small, poorly fitted or top-dose-only effect, or another doubt; inactive = no such curve, though single readings can be large; an effect the other way counts as inactive or inconclusive. Potency is read from the fitted curve at half-maximal effect.

SMILES	DT40 TDP1 no CPT	HepG2 viability	ATXN2 expr inh	TGFb inhibitor	ATXN viability	DT40 TDP1 CPT
Clc1ccccc1CN1CCN(/N=C/c2ccncc2)CC1	16.4µM*	-19.4%	-24.4%	-10.5%	i	13µM*
O=C(O)CCSc1ccccn1	0.1%	-1.0%	-2.6%	-0.1%	i	-3.8%
COc1cc(-c2nc(-c3ccc(NC(=O)c4ccc5c(c4)OCO5)cc3)no2)cc(OC)c1OC	?	-56.8%	?	?	31.6µM*	?
CCCN1C2=C(C(=O)CC(C)(C)C2)C(c2ccc(F)cc2)C2=C1c1ccccc1C2=O (centres undefined)	?	3.6%	-10.7%	-7.6%	i	20µM*
Cc1ccc(S(=O)(=O)C2(C(=O)N3CCN(c4cc(C)ccc4C)CC3)CC2)cc1	?	-6.4%	0.0%	-8.5%	i	?
Cc1ccc(NC(=O)c2sccc2-n2cccc2)c(C)c1	?	-14.7%	-0.7%	-0.6%	i	20.6µM*
CNc1ccnc(-c2cccc(NS(C)(=O)=O)c2)n1	11.6%	.	.	.	.	19.9%
CN(Cc1ccccc1)c1ncnc2c1nnn2C	-13.6%	8.5%	.	33.0%	.	-16.3%
O=c1n(Cc2ccc(F)cc2Cl)c2ccccc2c2nc(-c3ccccc3)nn12	0.3%	-15.1%	.	13.3%	.	-4.3%
CCOc1ccc(-c2ccc(NS(=O)(=O)c3cc(C)c(C)cc3C)cc2)nn1	18.4µM*	-3.9%	-36.8%	?	?	23.1µM*
CCOc1ccc(Oc2ccccc2NC(=O)CSCC(=O)Nc2cc(C)on2)cc1	13µM*	-23.0%	-23.2%	0.0%	i	23.1µM*
COc1cc(/C=C/C(=O)N2CCN(c3n[nH]c(=O)[nH]c3=O)CC2)cc(OC)c1OC	-13.2%	-16.7%	-14.7%	14.1%	i	?
COc1cc(OC)nc(Nc2nc(C(N)Cc3ccc(Cl)cc3)cs2)n1 (centres undefined)	14.6µM*	11.2µM*	31.6µM*	?	.	23.1µM*
Cc1ccc(CNC(=O)CCc2c(C)c3cc4c(C)coc4cc3oc2=O)cc1	?	-27.1%	5.3%	-26.6%	i	16.4µM*
Cc1cc(C)c2c(=O)cc(CSc3nnc(COc4ccccc4C)n3C)[nH]c2c1	?	5.6%	10.3%	-0.4%	?	?
CCCn1c(-c2ccc(S(=O)(=O)N3CCOCC3)cc2)csc1=Nc1ccc(OCC)cc1	2.91µM*	-14.8%	11.7%	-21.7%	i	4.11µM*
Cc1ccc2c(C)c(C(=O)N3CCN(c4cnccn4)CC3)oc2c1C	18.4µM*	28.3%	14.9%	26.7%	?	?
Cc1ccc(N(CC(=O)NCc2ccco2)C(=O)CCC(=O)Nc2ccccn2)c(C)c1	-20.8%	6.3%	-24.8%	13.6%	i	-9.2%
CC(C)(C#N)NC(=O)C1CCCN1S(=O)(=O)c1ccc2ccccc2c1 (centres undefined)	?	3.2%	-11.1%	-13.2%	i	23.1µM*
CC1CC(Nc2ccccc2)c2ccccc2N1C(=O)c1ccccc1F (centres undefined)	1.03µM*	20.2%	-39.0%	-0.1%	i	1.84µM*
CCc1ccc(/C=N/NC(=S)NCCc2ccccc2)cc1	16.4µM*	-15.6%	-0.2%	10.5%	i	?
N#Cc1cccnc1N1CCN(C(c2ccnc3ccccc23)c2nnnn2-c2ccc3c(c2)OCCO3)CC1 (centres undefined)	?	.	13.7%	.	i	?
C/C(=N\NC(=O)Cc1c(Cl)cccc1Cl)c1cccnc1	-7.8%	1.2%	-1.4%	21.0%	i	-16.1%
C/C(=N\Nc1nc(-c2ccccn2)nc2ccccc12)c1ccc(F)cc1	5.8µM*	-42.5%	.	?	?	2.59µM*
O=C(NCC1CCCN1S(=O)(=O)c1ccccc1)c1cccc(Cl)c1 (centres undefined)	?	-9.3%	-14.8%	2.1%	?	?
SMILES	DT40 TDP1 no CPT	HepG2 viability	ATXN2 expr inh	TGFb inhibitor	ATXN viability	DT40 TDP1 CPT
Cc1ccc(C)c(N2CCN(C(=O)c3cc4ccccn4n3)CC2)c1	23.1µM*	-21.2%	5.1%	17.2%	i	?
CCOC(=O)C1(CCCc2ccccc2)CCN(C(=O)c2ocnc2C)CC1	?	0.3%	-9.1%	10.5%	i	-29.5%
COc1cc(NC(=O)CN2C(=O)CSc3ccc(S(=O)(=O)N4CCCC4)cc32)cc(OC)c1	?	-1.6%	.	-12.2%	i	?
CCOc1ccc(CN2CCN(Cc3cc4c(cc3Cl)OCO4)CC2CCO)cc1 (centres undefined)	16.4µM*	-20.2%	-33.7%	-15.4%	i	?
CCOC(=O)CSc1cc(-c2ccccc2)nc2ncnn12	?	-48.7%	-29.0%	-24.9%	?	-9.4%
Cc1ccc(-c2cc(C(=O)NCc3ccco3)c3ccccc3n2)o1	?	2.3%	31.3%	-21.7%	i	?
O=C(c1ccccn1)N(Cc1ccco1)C1(C(=O)Nc2ccc(Br)cc2)CCCCC1	23.1µM*	-27.9%	-5.9%	?	i	16.4µM*
CCCCN1C(=O)C(CC(=O)NCCc2ccccn2)CC(C(=O)N2CCCCCC2)=C1C (centres undefined)	8.2%	.	.	.	.	-4.2%
O=C1c2ccccc2C(=O)c2c(O)ccc(O)c21	-10.1%[9.04 µM]	.	.	.	.	-5.7%[9.04 µM]
COc1ccc2c(c1)C=C(C(=O)NCc1ccc(Cl)cc1)CO2	-15.2%	-30.8%	-14.0%	-41.6%	i	?
COC(=O)c1ccc(N2CCN(C)CC2)c(NC(=O)COc2ccccc2Cl)c1	23.1µM*	-17.0%	-15.6%	-7.1%	i	20.6µM*
CCOC(=O)C1=CC[C@@H](c2ccc([N+](=O)[O-])cc2)N(S(=O)(=O)c2ccc(C)cc2)[C@H]1c1ccccc1	?	-6.1%	13.2%	-8.9%	i	?
Cc1c(C(=O)NCC2CCCO2)oc2ccc3c(c12)C(=O)CC(C)(C)O3 (centres undefined)	?	-22.7%	3.1%	2.8%	i	-21.6%
COc1cc(OC)cc(C(=O)NNC(=S)Nc2ccc(S(N)(=O)=O)cc2)c1	-10.3%	-2.0%	-1.1%	-19.1%	i	26.5%
O=C(CNc1cccc(C(F)(F)F)c1)N/N=C/c1cccc(Br)c1	?	-90.6%	-6.4%	0.0%	i	18.4µM*

From PubChem
